Assay results: PubChem BioAssay (NCI)
Compounds without any hit were thinned out: in the full panel of roughly 83,000, 20% have a hit.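 A percent growth of 40 corresponds to 60% growth inhibition; 0 means no net growth; -100 means all cells died. Active threshold: below 10.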 The source made the active and inactive calls.

Experiments:
Assay in all cases: NCI-60 one-dose screen, 48 h (100 = growth as untreated, 0 = no growth, -100 = all killed)
Conditions in all cases: 10 µM unless noted
RPMI-8226 leukemia = test system: RPMI-8226 leukemia
OVCAR-8 ovarian = test system: OVCAR-8 ovarian
OVCAR-5 ovarian = test system: OVCAR-5 ovarian
OVCAR-4 ovarian = test system: OVCAR-4 ovarian
SK-OV-3 ovarian = test system: SK-OV-3 ovarian
IGROV1 ovarian = test system: IGROV1 ovarian
OVCAR-3 ovarian = test system: OVCAR-3 ovarian
HS 578T breast = test system: HS 578T breast
NCI/ADR-RES ovarian = test system: NCI/ADR-RES ovarian
T-47D breast = test system: T-47D breast

Measured: growth

CCCCCCCCCCOC(=O)c1ccccc1C(=O)OCCCC
inactive: RPMI-8226 leukemia 101% | OVCAR-8 ovarian 109% | OVCAR-5 ovarian 103% | OVCAR-4 ovarian 115% | SK-OV-3 ovarian 114% | IGROV1 ovarian 118% | OVCAR-3 ovarian 106% | HS 578T breast 118% | NCI/ADR-RES ovarian 107% | T-47D breast 106%

CCOc1ccc2c(c1)CN(Cc1ccc(Cl)cc1)CO2
inactive: RPMI-8226 leukemia 43.3% | OVCAR-8 ovarian 34.1% | OVCAR-5 ovarian 90.9% | SK-OV-3 ovarian 13.5% | IGROV1 ovarian 71% | OVCAR-3 ovarian 22.2% | NCI/ADR-RES ovarian 43.7% | T-47D breast 52.4%
active: OVCAR-4 ovarian -27.4% | HS 578T breast -7.66%

O=C(N/N=C/c1ccccc1O)C(=O)Nc1ccc(F)cc1
inactive: RPMI-8226 leukemia 52.2% | OVCAR-8 ovarian 38.7% | OVCAR-5 ovarian 64.8% | OVCAR-4 ovarian 27.2% | SK-OV-3 ovarian 59.1% | IGROV1 ovarian 53% | OVCAR-3 ovarian 27.7% | HS 578T breast 74.6% | NCI/ADR-RES ovarian 18.1% | T-47D breast 52.6%

O=c1oc2ccc(I)cc2c(=O)n1-c1ccc(F)cc1F
inactive: OVCAR-8 ovarian 12.5% | OVCAR-5 ovarian 40% | OVCAR-4 ovarian 12.7% | IGROV1 ovarian 20.2% | HS 578T breast 19.8%
active: RPMI-8226 leukemia 1.49% | SK-OV-3 ovarian -19.4% | OVCAR-3 ovarian 2.05% | NCI/ADR-RES ovarian 5.71% | T-47D breast -13.5%

CCN(CC)CCNC(=O)C(Cl)=C1C(Cl)=C(Cl)C(Cl)=C1Cl
inactive: RPMI-8226 leukemia 30.6% | OVCAR-8 ovarian 15.8% | OVCAR-5 ovarian 120% | OVCAR-4 ovarian 41.9% | SK-OV-3 ovarian 58.7% | IGROV1 ovarian 59.1% | OVCAR-3 ovarian 40.1% | HS 578T breast 82.2% | NCI/ADR-RES ovarian 44.7% | T-47D breast 56.6%

COc1ccc(C2=Nn3c(NN)nnc3SC2)cc1
inactive: RPMI-8226 leukemia 104% | OVCAR-8 ovarian 96.4% | OVCAR-5 ovarian 108% | OVCAR-4 ovarian 101% | SK-OV-3 ovarian 105% | IGROV1 ovarian 96% | OVCAR-3 ovarian 111% | HS 578T breast 96% | NCI/ADR-RES ovarian 102% | T-47D breast 96.1%

Nc1ccccc1-c1ccc(-c2ccc(Cl)cc2)c2c1[nH]c1ccccc12
inactive: RPMI-8226 leukemia 42.1% | OVCAR-8 ovarian 77% | OVCAR-5 ovarian 91.2% | OVCAR-4 ovarian 92.5% | SK-OV-3 ovarian 106% | IGROV1 ovarian 62.3% | OVCAR-3 ovarian 79% | HS 578T breast 82.4% | NCI/ADR-RES ovarian 77.2% | T-47D breast 60.4%

CCCCNc1nc(NC(C)(C)C)nc(NC(C)(C)C)n1
inactive: RPMI-8226 leukemia 17.7% | OVCAR-8 ovarian 59.5% | OVCAR-5 ovarian 62% | OVCAR-4 ovarian 55.2% | SK-OV-3 ovarian 81.9% | IGROV1 ovarian 51.3% | OVCAR-3 ovarian 54.2% | HS 578T breast 67.7% | NCI/ADR-RES ovarian 53.3% | T-47D breast 45.3%

Cc1nc2ccccc2c(/C=C/c2ccc(F)cc2)c1C(N)=O
inactive: RPMI-8226 leukemia 96.1% | OVCAR-8 ovarian 104% | OVCAR-5 ovarian 105% | OVCAR-4 ovarian 95.5% | SK-OV-3 ovarian 105% | IGROV1 ovarian 97.4% | OVCAR-3 ovarian 107% | HS 578T breast 106% | NCI/ADR-RES ovarian 111% | T-47D breast 90.8%

COc1cc(C(=O)O/N=C(\N)Cc2cccc3ccccc23)cc(OC)c1OC
active: RPMI-8226 leukemia -36.4% | OVCAR-8 ovarian 1.62% | OVCAR-3 ovarian 6.38% | T-47D breast -73.1%
inactive: OVCAR-5 ovarian 48% | OVCAR-4 ovarian 66.8% | SK-OV-3 ovarian 69.2% | IGROV1 ovarian 46.9% | HS 578T breast 26% | NCI/ADR-RES ovarian 59.8%

O=c1oc2ccc(F)cc2c(=O)n1-c1ccc(I)cc1F
inactive: OVCAR-5 ovarian 22.2% | OVCAR-4 ovarian 12.4% | IGROV1 ovarian 17.2%
active: RPMI-8226 leukemia -20.4% | OVCAR-8 ovarian 8.61% | SK-OV-3 ovarian -4.12% | OVCAR-3 ovarian 8.05% | HS 578T breast -4.95% | NCI/ADR-RES ovarian 2.32% | T-47D breast -16.2%

O=C(Nc1ccc(N2CCNCC2)cc1)c1[nH]ncc1Nc1cc(Oc2ccccc2)ncn1
inactive: OVCAR-8 ovarian 26.9% | OVCAR-4 ovarian 43.3% | SK-OV-3 ovarian 19.4% | IGROV1 ovarian 19.7% | HS 578T breast 32.4% | NCI/ADR-RES ovarian 77.5% | T-47D breast 40%
active: RPMI-8226 leukemia -52.9% | OVCAR-5 ovarian -26.4% | OVCAR-3 ovarian 6.24%

COc1cc2nc(-c3cnc(N(C)C)nc3)nc(NC3CCN(Cc4ccccc4)CC3)c2cc1OC
active: RPMI-8226 leukemia -50.5% | OVCAR-8 ovarian -42.9% | OVCAR-5 ovarian -94.8% | OVCAR-4 ovarian -93.5% | SK-OV-3 ovarian -68% | IGROV1 ovarian -76.4% | OVCAR-3 ovarian -85.1% | HS 578T breast -47% | NCI/ADR-RES ovarian -54.1% | T-47D breast -46.6%

Cc1ccc(F)cc1NC(=O)c1cc(Cl)ccc1Nc1ccccc1
inactive: RPMI-8226 leukemia 32.2% | OVCAR-8 ovarian 27.3% | OVCAR-5 ovarian 70.2% | OVCAR-4 ovarian 51.6% | SK-OV-3 ovarian 82.8% | IGROV1 ovarian 71% | OVCAR-3 ovarian 53.4% | HS 578T breast 90.4% | NCI/ADR-RES ovarian 40.1% | T-47D breast 37.1%

CCOc1cc2c(cc1OCC)C(c1cc(C)c(O)c(C)c1)NCC2 (stereo not given)
inactive: RPMI-8226 leukemia 77.5% | OVCAR-8 ovarian 92.2% | OVCAR-5 ovarian 97.6% | OVCAR-4 ovarian 95.9% | SK-OV-3 ovarian 101% | IGROV1 ovarian 101% | OVCAR-3 ovarian 101% | HS 578T breast 107% | NCI/ADR-RES ovarian 84.4% | T-47D breast 91.6%

O=c1oc2ccc(I)cc2c(=O)n1-c1ccc(I)cc1F
inactive: OVCAR-5 ovarian 27.1% | OVCAR-4 ovarian 16.7% | IGROV1 ovarian 15.9%
active: RPMI-8226 leukemia -31.2% | OVCAR-8 ovarian 9.03% | SK-OV-3 ovarian 0.665% | OVCAR-3 ovarian 7.88% | HS 578T breast -4.47% | NCI/ADR-RES ovarian 9.94% | T-47D breast -3.25%

O=C(O)c1cn(C2CC2)c2cc(N3CCN(C(=O)C[n+]4ccccc4)CC3)c(F)cc2c1=O
inactive: RPMI-8226 leukemia 106% | OVCAR-8 ovarian 105% | OVCAR-5 ovarian 104% | OVCAR-4 ovarian 89.4% | SK-OV-3 ovarian 110% | IGROV1 ovarian 109% | OVCAR-3 ovarian 107% | HS 578T breast 99.3% | NCI/ADR-RES ovarian 105% | T-47D breast 94.2%

Cc1ccc(S(=O)(=O)c2c(COC(=O)c3cccc(C)c3)c(-c3ccccc3)nn2C)cc1
active: OVCAR-4 ovarian -59% | OVCAR-3 ovarian -77.9% | T-47D breast -64.3%
inactive: RPMI-8226 leukemia 78.5% | OVCAR-8 ovarian 88.5% | OVCAR-5 ovarian 115% | SK-OV-3 ovarian 104% | IGROV1 ovarian 80.9% | HS 578T breast 99.9% | NCI/ADR-RES ovarian 106%

O=C1c2cc(Cl)ccc2Oc2cc([N+](=O)[O-])ccc2N1c1ccc(F)cc1F
inactive: RPMI-8226 leukemia 87.6% | OVCAR-8 ovarian 86.8% | OVCAR-5 ovarian 100% | OVCAR-4 ovarian 79.4% | SK-OV-3 ovarian 111% | IGROV1 ovarian 75.9% | OVCAR-3 ovarian 106% | HS 578T breast 87.2% | NCI/ADR-RES ovarian 97.7% | T-47D breast 72%

Nc1ccc(-c2nc3cc(Oc4ccc(Oc5ccc6[nH]c(-c7ccc(N)cc7)nc6c5)cc4)ccc3[nH]2)cc1
inactive: RPMI-8226 leukemia 101% | OVCAR-8 ovarian 91.3% | OVCAR-5 ovarian 113% | OVCAR-4 ovarian 114% | SK-OV-3 ovarian 98.7% | IGROV1 ovarian 120% | OVCAR-3 ovarian 122% | HS 578T breast 108% | NCI/ADR-RES ovarian 103% | T-47D breast 77.3%

CSc1nc2c(c(=O)n1C)N=C1c3ccccc3C(=O)C1C(c1ccccc1)N2 (stereo not given)
inactive: RPMI-8226 leukemia 94.9% | OVCAR-8 ovarian 77.7% | OVCAR-5 ovarian 87.9% | OVCAR-4 ovarian 72.6% | SK-OV-3 ovarian 72.4% | IGROV1 ovarian 30.4% | OVCAR-3 ovarian 39.4% | HS 578T breast 71.8% | NCI/ADR-RES ovarian 55.8% | T-47D breast 61.9%

CC(C)C[C@H](C(=O)N[C@H](C(N)=O)C(C)C)N1CC=CCN(OCc2ccccc2)S1(=O)=O
inactive: RPMI-8226 leukemia 98.7% [2.5 µM] | OVCAR-8 ovarian 95.2% [2.5 µM] | OVCAR-5 ovarian 95.2% [2.5 µM] | OVCAR-4 ovarian 109% [2.5 µM] | SK-OV-3 ovarian 88.3% [2.5 µM] | IGROV1 ovarian 107% [2.5 µM] | OVCAR-3 ovarian 112% [2.5 µM] | HS 578T breast 107% [2.5 µM] | NCI/ADR-RES ovarian 95.6% [2.5 µM] | T-47D breast 95.7% [2.5 µM]

c1ccc(CNc2nc(Nc3ccccc3)nc3ccccc23)cc1
active: SK-OV-3 ovarian 3.4%
inactive: RPMI-8226 leukemia 45.4% | OVCAR-8 ovarian 34.9% | OVCAR-5 ovarian 72.8% | OVCAR-4 ovarian 36.8% | IGROV1 ovarian 63.2% | OVCAR-3 ovarian 39.6% | HS 578T breast 44.4% | NCI/ADR-RES ovarian 62.3% | T-47D breast 77.4%

O=S1(=O)CCN(Cc2ccccc2)CC1
inactive: RPMI-8226 leukemia 102% | OVCAR-8 ovarian 111% | OVCAR-5 ovarian 96.2% | OVCAR-4 ovarian 107% | SK-OV-3 ovarian 101% | IGROV1 ovarian 119% | OVCAR-3 ovarian 105% | HS 578T breast 109% | NCI/ADR-RES ovarian 106% | T-47D breast 93.3%

Cc1ccc(Nc2nc(N)c3ccccc3n2)cc1Cl
inactive: RPMI-8226 leukemia 24% | OVCAR-8 ovarian 57.8% | OVCAR-5 ovarian 75.5% | OVCAR-4 ovarian 55.7% | SK-OV-3 ovarian 80.4% | IGROV1 ovarian 57.3% | OVCAR-3 ovarian 63.5% | HS 578T breast 101% | NCI/ADR-RES ovarian 45.5% | T-47D breast 58.1%

CCN1C(=O)N(CC)C2Nn3c(s/c(=C4\C(=O)N(C(C)C)c5ccccc54)c3=O)=NC21 (stereo not given)
inactive: RPMI-8226 leukemia 23.3% | OVCAR-8 ovarian 39.9% | OVCAR-5 ovarian 64% | OVCAR-4 ovarian 35.2% | SK-OV-3 ovarian 35.5% | IGROV1 ovarian 49.5% | OVCAR-3 ovarian 19.4% | HS 578T breast 60.1% | T-47D breast 27.9%
active: NCI/ADR-RES ovarian 7.07%

O=c1oc2ccc(Br)cc2c(=O)n1-c1ccc(F)cc1F
inactive: OVCAR-8 ovarian 11% | OVCAR-5 ovarian 20.1% | OVCAR-4 ovarian 15% | IGROV1 ovarian 19.3%
active: RPMI-8226 leukemia -4.83% | SK-OV-3 ovarian -10.9% | OVCAR-3 ovarian 4.73% | HS 578T breast 5.31% | NCI/ADR-RES ovarian 5.44% | T-47D breast -9.1%
